# Measured values published in PubChem BioAssay.
# Several values for one entry are separate records, joined by “and”; a condition that tells them apart may be missing. Equal values may be shown once. Inconclusive results are not listed. More than one record can exist for a structure, and the calls need not agree. Activity calls are given as the source filed them. Unless noted, the rule behind the calls is not given here.
# What was measured:
# [1] = EMT-state selective cytotoxicity in co-culture – imaging, PC-3E GFP, TEM4-18 mCherry, primary screen (AID 1345086;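 active = compounds killing one labelled cell type while sparing the other, by normalised counts and ratio limits, not self-fluorescent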;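 for all read-outs here: cells exposed to compound for 72 h before imaging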;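 for red/green cell ratio (normalised): normalised mesenchymal count divided by normalised epithelial count so high means epithelial killing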); conditions: PC-3E GFP / TEM4-18 mCherry co-culture, imaging cell counts, at 1 µM; for red/green cell ratio (normalised): actives lie on both sides
# [2] = biological target: Mitogen-activated protein kinase 7 (Homo sapiens) (UniProt Q13164); test: Gal4-ERK5 driven luciferase induction – cell-based, HTS, primary screen (AID 1508626;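 active = luciferase signal above three times the same-plate solvent-only control wells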;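 note: luciferase driven by Gal4-ERK5 fusion binding five Gal4 sites before minimal TATA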); conditions: HeLa Gal4-ERK5 transactivation, 18 h, at 5 µM, stronger effect = higher value
# Chain of Mitogen-activated protein kinase 7 (Homo sapiens) (Q13164 whole entry, looked up, the tested form may be a part): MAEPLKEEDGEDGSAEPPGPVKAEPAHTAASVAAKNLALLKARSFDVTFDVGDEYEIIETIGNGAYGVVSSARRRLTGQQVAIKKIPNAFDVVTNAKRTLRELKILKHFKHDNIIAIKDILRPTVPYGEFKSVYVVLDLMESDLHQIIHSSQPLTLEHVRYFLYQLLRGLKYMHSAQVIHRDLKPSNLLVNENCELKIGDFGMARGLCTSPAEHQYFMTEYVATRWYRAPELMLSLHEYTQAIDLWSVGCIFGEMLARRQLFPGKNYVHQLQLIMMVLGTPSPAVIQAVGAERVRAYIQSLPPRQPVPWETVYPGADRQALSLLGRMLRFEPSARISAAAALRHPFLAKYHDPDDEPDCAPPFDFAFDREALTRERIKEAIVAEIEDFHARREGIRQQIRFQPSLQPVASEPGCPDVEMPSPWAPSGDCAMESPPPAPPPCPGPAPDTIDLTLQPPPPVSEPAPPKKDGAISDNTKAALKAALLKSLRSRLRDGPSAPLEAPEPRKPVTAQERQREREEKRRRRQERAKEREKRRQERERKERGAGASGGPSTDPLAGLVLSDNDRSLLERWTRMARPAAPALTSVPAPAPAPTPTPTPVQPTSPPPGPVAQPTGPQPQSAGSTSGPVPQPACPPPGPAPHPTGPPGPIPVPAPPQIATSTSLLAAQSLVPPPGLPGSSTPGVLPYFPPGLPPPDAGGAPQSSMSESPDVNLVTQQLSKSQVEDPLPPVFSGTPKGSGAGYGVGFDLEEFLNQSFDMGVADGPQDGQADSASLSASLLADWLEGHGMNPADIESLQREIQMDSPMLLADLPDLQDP
# [3] = compounds altering circadian rhythm period length – cell-based, LOPAC library, luminescence reporter (AID 2774); conditions: circadian reporter cells, at 7 µM, actives lie on both sides;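 note: values are relative to mean of DMSO wells on each plate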
# [4] = test system: Hepatitis C virus NS3 helicase; test: blockers of NS3h binding to ssDNA – biochemical, fluorescence polarization, LOPAC1280 library, primary screen (AID 687035; in the data active = inhibition above about 37%); conditions: Purified HCV NS3 helicase, Cy5-dT15 ssDNA binding fluorescence polarization; stronger effect = higher value; concentration not given here
# [5] = compounds altering Cy5-DNA-NS3h complex signal – biochemical, LOPAC1280, artefact control for HCV NS3 helicase inhibitor project (AID 687037); conditions: Cy5-DNA-NS3h complex fluorescence interference counterscreen
# [6] = test system: Aerobactin synthetase IucA (Klebsiella pneumoniae); test: inhibition of K. pneumoniae IucA enzyme – biochemical, Tocris library, absorbance (AID 1345561); conditions: purified IucA enzyme assay, absorbance (OD) read-out; stronger effect = lower value;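 tested at 8 µM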;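 note: 100% = enzyme without compound and 0% = no enzyme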
# [7] = test system: Aerobactin synthetase IucA (Klebsiella pneumoniae, hypervirulent); test: biochemical IucA inhibition screen of LOPAC library by absorbance (AID 1346212); conditions: IucA enzyme assay, absorbance (OD) readout; stronger effect = lower value;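 tested at 8 µM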;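 note: 100% = no compound wells and 0% = no enzyme wells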
# [8] = viability loss in pontine glioma line – cell-based, JHH-DIPG-1, MIPE4.0, CellTiter-Glo, qHTS, dose response (AID 1347062; cut-off not given, nearly all actives have AC50 up to about 27 µM;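 for AC50: cells exposed to compound for two days before readout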); conditions: JHH-DIPG-1 viability, CellTiter-Glo ATP luminescence
# [9] = viability loss in pontine glioma line – cell-based, SU-DIPG-IV, MIPE4.0, CellTiter-Glo, qHTS, dose response (AID 1347063; cut-off not given, nearly all actives have AC50 up to about 30 µM;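 note: compound exposure lasted 48 hours before the viability readout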); conditions: CellTiter-Glo ATP luminescence
# [10] = viability loss with induced miR-34 in A549 – imaging, A549 dox-inducible miR-34, nuclei and caspase counts, primary screen (AID 1347080;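 active = compounds whose cell count with miR-34 switched on is under 0.7 times the count with it off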); conditions: A549 miR-34 inducible, Hoechst nuclei count, 48 h
# [11] = blockers of cellular phospholipid synthesis – cell-based, LOPAC library, screen 4, primary screen (AID 1347384); conditions: animal cells, phospholipid biosynthesis inhibition screen; at 10 µM
# [12] = galactose survival enhancers in mitochondrial complex I cybrids – cell-based, galactose medium, ATP luminescence, primary screen (AID 1645843;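 active = z-score of at least 1.8 in each of two replicates, scored against plate mean and spread of sample wells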;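 note: positive z means more ATP and so rescue of galactose-driven cybrid death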); conditions: complex I mutant cybrid cells, 72 h, stronger effect = higher value
# [13] = MELAS cybrid and Rieske KO viability enhancers – cell-based, MELAS cybrids, Rieske KO mouse fibroblasts, CellTiter-Glo, primary screen (AID 1508586;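 active = mean z-score across replicates of 1.96 or higher in either the MELAS or the Rieske mutant cell line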;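 note: z relative to plate mean and SD of compound and empty wells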); conditions: low glucose
# [14] = growth inhibition of DIPG cells – cell-based, MIPE4.0 library, CellTiter-Glo luminescence, qHTS (AID 1347066; cut-off not given, nearly all actives have AC50 up to about 30 µM;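 note: cells exposed to compound for 48 hours before readout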); conditions: SU-DIPG-VI viability, CellTiter-Glo ATP luminescence
# [15] = biological target: NAD(+) hydrolase SARM1 (Homo sapiens) (UniProt Q6SZW1); test: blocking NAD cleavage by SARM1 SAM-TIR – cell lysate, NAD-Glo luminescence (AID 1508614;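 active = compound whose remaining NAD level is above about 45 nM, limit read from the data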;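 note: higher remaining NAD means stronger inhibition of SARM1 NADase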); conditions: SAM-TIR HEK293T lysate NADase, at 1 µM, stronger effect = higher value
# Chain of NAD(+) hydrolase SARM1 (Homo sapiens) (Q6SZW1 whole entry, looked up): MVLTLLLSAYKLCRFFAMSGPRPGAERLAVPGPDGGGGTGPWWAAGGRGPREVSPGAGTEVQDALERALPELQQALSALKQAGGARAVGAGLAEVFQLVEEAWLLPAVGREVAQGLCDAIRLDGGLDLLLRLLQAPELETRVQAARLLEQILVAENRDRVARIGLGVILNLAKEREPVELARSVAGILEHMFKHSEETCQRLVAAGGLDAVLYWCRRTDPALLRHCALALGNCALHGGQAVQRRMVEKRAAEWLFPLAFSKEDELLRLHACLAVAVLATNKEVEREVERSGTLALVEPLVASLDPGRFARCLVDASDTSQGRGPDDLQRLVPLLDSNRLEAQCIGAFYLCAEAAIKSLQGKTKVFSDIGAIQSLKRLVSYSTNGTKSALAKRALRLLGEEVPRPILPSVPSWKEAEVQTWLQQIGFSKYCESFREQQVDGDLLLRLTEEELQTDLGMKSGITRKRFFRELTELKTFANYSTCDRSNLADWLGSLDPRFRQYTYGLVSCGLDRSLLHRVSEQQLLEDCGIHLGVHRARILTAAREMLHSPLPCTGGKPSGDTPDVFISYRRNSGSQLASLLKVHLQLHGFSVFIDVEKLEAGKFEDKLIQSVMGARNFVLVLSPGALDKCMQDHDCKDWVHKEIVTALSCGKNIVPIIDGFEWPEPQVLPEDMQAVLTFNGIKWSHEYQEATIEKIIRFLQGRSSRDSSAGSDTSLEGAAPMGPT
# [16] = P. berghei load reduction in hepatocytes – cell-based, HepG2, luciferase luminescence, HepG2 viability, primary screen (AID 624349; in the data active = parasite load remaining mostly below about 12%, no sharp cut-off; inactive = mostly above about 10%;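 note: 100% = mean of DMSO negative control wells on the same plate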); conditions: P. berghei liver stage in HepG2, luciferase luminescence, concentration not given here; parasite load remaining: stronger effect = lower value; viability: measured here: HepG2 viability without parasites
# [17] = measured here: epithelial PC-3E GFP cell survival
# [18] = measured here: mesenchymal TEM4-18 mCherry cell survival
# [19] = measured here: relative caspase fold change +Dox/-Dox
# [20] = measured here: total cells with miR-34 induction, stronger effect = lower value
# [21] = measured here: total cells without miR-34 induction
# [22] = stronger effect = lower value, cell number ratio, induced over uninduced
compound,measurement,setting,value
COC(=O)[C@@H]1C[C@H](OC(C)=O)C(=O)[C@H]2[C@@]1(C)CC[C@H]1C(=O)O[C@H](c3ccoc3)C[C@]21C,red/green cell ratio (normalised),[1],1.04 (inactive)
same,normalised cell number,[1]; [17],0.84
same,normalised cell number,[1]; [18],0.87
same,luciferase signal,[2],52 AU (inactive)
c1ccc(CCCN2CCN(CCOC(c3ccccc3)c3ccccc3)CC2)cc1,period change,[3],-0.025 h (inactive)
same,inhibition,[4],0% (inactive)
same,fluorescence ratio (interference),[5],1 (inactive)
same,remaining activity,[6],117% (inactive)
same,remaining activity,[7],104% (inactive)
same,AC50,[8],20.9 µM (active)
same,AC50,[9],23.5 µM (active)
same,fold change,[10]; stronger effect = lower value,1.21 (inactive) and 0.966 (inactive)
same,fold change,[10]; [19],1.16 and 0.645
same,cell count,[10]; [20],3120 and 2750
same,cell count,[10]; [21],2580 and 2850
same,outcome,[11],inactive
same,z-score,[12],-1.04 (inactive) and -1.21 (inactive)
S=C(NC1CCCCC1)N1CCC(c2cnc[nH]2)CC1,period change,[3],-1.93 h (inactive)
same,inhibition,[4],-3% (inactive)
same,fluorescence ratio (interference),[5],0.9 (inactive)
same,remaining activity,[6],89.7% (inactive)
same,remaining activity,[7],99.4% (inactive)
same,fold change,[10]; stronger effect = lower value,0.921 (inactive)
same,fold change,[10]; [22],0.93 (inactive)
same,fold change,[10]; [19],1.06 and 0.678
same,cell count,[10]; [20],8920 and 7940
same,cell count,[10]; [21],9690 and 8540
same,outcome,[11],inactive
same,z-score,"[13]; MELAS cybrid survival, CellTiter-Glo 48 h, stronger effect = higher value",0.603 (inactive)
same,z-score,"[13]; Rieske KO mouse fibroblast survival, CellTiter-Glo 72 h",0.478
same,z-score,[12],-0.46 (inactive) and -0.595 (inactive)
C#CCOC(=O)C1=CCCN(C)C1,period change,[3],-0.055 h (inactive)
same,inhibition,[4],-1% (inactive)
same,fluorescence ratio (interference),[5],1 (inactive)
same,remaining activity,[6],105% (inactive)
same,remaining activity,[7],121% (inactive)
same,fold change,[10]; stronger effect = lower value,1.05 (inactive)
same,fold change,[10]; [22],0.926 (inactive)
same,fold change,[10]; [19],1.99 and 0.981
same,cell count,[10]; [20],10200 and 8480
same,cell count,[10]; [21],9640 and 9160
same,outcome,[11],inactive
same,z-score,[12],-0.93 (inactive) and -0.57 (inactive)
CC1=NN=C(c2ccc(N)cc2)c2cc3c(cc2C1)OCO3,period change,[3],0.095 h (inactive)
same,inhibition,[4],3% (inactive)
same,fluorescence ratio (interference),[5],1 (inactive)
same,remaining activity,[6],114% (inactive)
same,remaining activity,[7],78.1% (inactive)
same,outcome,[8],inactive
same,outcome,[9],inactive
same,outcome,[14],inactive
same,fold change,[10]; stronger effect = lower value,1.05 (inactive) and 1 (inactive)
same,fold change,[10]; [19],0.665 and 1.11
same,cell count,[10]; [20],10000 and 7840
same,cell count,[10]; [21],9520 and 7820
same,outcome,[11],inactive
same,z-score,[12],0.825 (inactive) and 4.29 (active)
CCC1(CC)C(=O)NC(=O)NC1=O,red/green cell ratio (normalised),[1],0.85 (inactive)
same,normalised cell number,[1]; [17],0.92
same,normalised cell number,[1]; [18],0.78
same,remaining NAD,[15],10 nM (inactive)
CCCCCCCCCCNCCC (tested in a mixture with another compound),parasite load remaining,[16],23% (inactive)
same,viability,[16],92.6%
same,red/green cell ratio (normalised),"[1]; counts scaled to control wells, 1 = unselective",0.92 (inactive)
same,normalised cell number,[1]; [17],1.01
same,normalised cell number,[1]; [18],0.93
same,fold change,[10]; [22],0.945 (inactive)
same,fold change,[10]; [19],1.32
same,cell count,[10]; [20],11300
same,cell count,[10]; [21],11900
